Experimental data published in PubChem BioAssay (EPA / NIEHS).
Where “and” joins values, the source holds several entries; their conditions need not be identical. Identical values can stand only once. Calls of active or inactive are those of the source. Rule for the calls: active = hit-call score of the fitted dose curve at least 0.9, where 1 is the maximum; inactive = score below 0.9.

Assay: ATG_TGFb_CIS: Attagene CIS-FACTORIAL HepG2 Assay for human Transforming Growth Factor (TGF) (AID 2282967)
Conditions: HepG2 Attagene CIS TGFb reporter, mRNA transcription; actives raise or lower the signal
Description: ATG_CIS is a cell-based, multiplexed-readout assay that uses HepG2, a human liver cell line, with measurements taken at 24 hours after chemical dosing in a 24-well plate.ATG_TGFb_CIS is one of 52 assay component(s) measured or calculated from the ATG_CIS assay. It is designed to make measurements of mRNA induction, a form of inducible reporter, as detected with fluorescence intensity signals by Reverse transcription polymerase chain reaction (RT-PCR) and Capillary electrophoresis technology.Data from the assay component ATG_TGFb_CIS was analyzed into 1 assay endpoint. This assay endpoint, ATG_TGFb_CIS, was analyzed with bidirectional fitting relative to DMSO as the negative control and baseline of activity. Using a type of inducible reporter, measures of mRNA for gain or loss-of-signal activity can be used to understand the reporter gene at the transcription factor-level as they relate to the gene TGFB1. Furthermore, this assay endpoint can be referred to as a primary readout, because this assay has produced multiple assay endpoints where this one serves a reporter gene function. To generalize the intended target to other relatable targets, this assay endpoint is annotated to the growth factor intended target family, where the subfamily is transforming growth factor beta.
Human liver HepG2 cells are transiently transfected with multiple reporter transcription units (MRTUs) in 6-well plates using FuGene 6 reagent (Roche; 3 ml FuGene/1 mg DNA). The MRTU constructs are regulated by a cis-regulating element (promoter). […] A major difference between the CIS and TRANS system is that in CIS activities of endogenous TFs are measured, whereas the TRANS assay evaluates changes in activities of exogenous, chimeric NR-Gal4 proteins. […] At the end of 24 hour incubation, total RNA was isolated using TriZol reagent (Invitrogen). The isolated RNA is then reverse-transcribed using oligo(dT) primer and Mo-MLV reverse transcriptase (Invitrogen) with DNAse I (Ambion) treatment for 30 min. The one-tenth of the produced cDNA was amplified by PCR using Taq DNA polymerase (Invitrogen) and two reporter sequence-specific primers. The PCR products were fluorescently labeled by primer extension with 6-arboxyfluorescein (6-FAM) 5'-labeled reporter sequence-specific primer (2 min at 95 C, 20 s at 68 C and 10 min at 72 C) and these products were digested with 5U of HpaI (New England Biolabs) for 2h at 37 C. The fragments were purified using Qiaquick PCR columns (Qiagen), analyzed on an ABI 3130xL genetic analyzer (Applied Biosystems) with peak positions identified by using a set of X-rhodamine (ROX)-labeled MapMarker1000 molecular weight standards (BioVentures). The raw capillary electrophoresis data was processed using Attagraph software (Attagene).

Row | SMILES | outcome | AC50
1 | CCCSC(=O)N(CCC)CCC | inactive | –
2 | Clc1ccc(Cl)c(Cl)c1 | inactive | –
3 | CO[C@@H]1[C@H](OC(=O)NC(=O)CCl)CC[C@]2(CO2)[C@H]1[C@@]1(C)O[C@@H]1CC=C(C)C | inactive | –
4 | CCCCCCCCOC(=O)c1ccc(C(=O)OCCCCCCCC)c(C(=O)OCCCCCCCC)c1 | inactive | –
5 | CCC12COCN1COC2 | inactive | –
6 | CC(C)N(Cc1ccccc1)C(=O)C(C)(C)C | inactive | –
7 | COc1cc(C=O)cc2c1[C@H](COC(N)=O)[C@]1(OC(C)=O)ON2C[C@H]2[C@@H]1N2C(C)=O | – | 60.4 µM (active)
8 | Nc1ccc(Cl)cc1N | inactive | –
9 | Cc1ccc([N+](=O)[O-])cc1 | inactive | –
10 | CCNS(=O)(=O)C(F)(F)C(F)(F)C(F)(F)C(F)(F)C(F)(F)C(F)(F)C(F)(F)C(F)(F)F | – | 91.1 µM (active) and 44 µM (active) and 40.3 µM (active)
11 | CCCCOC(=O)c1ccccc1C(=O)OCc1ccccc1 | inactive | –
12 | [Cl-].[Cl-].[Hg+2] | inactive | –
13 | O=P(OCCCl)(OCCCl)OCCCl | inactive | –
14 | CCCCCCCCCCCCCN1CC(C)OC(C)C1 (stereo not given) | inactive | –
15 | COC(=O)Nc1nc2ccccc2[nH]1 | inactive | –
16 | Oc1ccc2ccc3cccc4ccc1c2c34 | inactive | –
17 | Cn1cc(-c2ccccc2)c(=O)c(-c2cccc(C(F)(F)F)c2)c1 | inactive | –
18 | c1ccc2c(c1)oc1ccccc12 | inactive | –
19 | O=C(O)C1C2CCC(O2)C1C(=O)O (stereo not given) | inactive | –
20 | c1ccc2c(c1)-c1cccc3cccc-2c13 | inactive | –

Row | SMILES | outcome | AC50
21 | Cc1ccc(N)cc1 | inactive | –
22 | O=[N+]([O-])C(Br)(CO)CO | – | 23.4 µM (active)
23 | Clc1ccc(C(c2ccc(Cl)cc2)C(Cl)Cl)cc1 | inactive | –
24 | O=C(N[C@H](c1ccccc1)[C@@H]1CN2CCC1CC2)c1c(Cl)ccc(C(F)(F)F)c1Cl | inactive | –
25 | CCOc1cccc(C2(N3CCN(c4ccccc4)CC3)CCC(C)CC2)c1 (stereo not given) | inactive | –
26 | CCN(CC)N=O | inactive | –
27 | CC(C)(O)c1cnn2c(-c3ccc(F)c(-c4c(F)cccc4C#N)c3)cnc2n1 | inactive | –
28 | O=C(Nc1ccccc1)c1ccccc1I | inactive | –
29 | Brc1ccc(Oc2ccccc2)cc1 | inactive | –
30 | c1ccc(C2CO2)cc1 (stereo not given) | inactive | –
31 | Cc1cc(N=Nc2ccccc2C)ccc1N | inactive | –
32 | CCN(CC)CCO | inactive | –
33 | Clc1ccccc1Cl | inactive | –
34 | O=[N+]([O-])c1ccc(Oc2ccc(Cl)cc2Cl)cc1 | – | 100 µM (active)
35 | N#CC(Br)(Br)C(N)=O | inactive | –
36 | CCCCCCCCn1sccc1=O | inactive | –
37 | CN(C)c1ccccc1 | inactive | –
38 | C[C@]12C=CC3=C4CCC(=O)C=C4CC[C@H]3[C@@H]1CC[C@@H]2O | inactive | –
39 | c1ccc(N=Nc2ccccc2)cc1 | inactive | –
40 | CC(C)(C)OOC(=O)c1ccccc1 | inactive | –
